Rin1 Abl inh = inhibitors of Rin1-Abl protein binding, primary screen, biochemical, TR-FRET | inhibition, % at 7.35 µM | 0.4% of 360,000 active; in the data active = inhibition above about 5%, passing the limit was not always enough
PAFAH2 inh = PAFAH2 enzyme inhibitors, primary screen, biochemical, fluorescence polarization, human. 0.99% of 340,000 active. inhibition, % at 3.39 µM. recombinant PAFAH2, FP-rhodamine activity probe. AID 492956, 2010. Platelet-activating factor acetylhydrolase 2, cytoplasmic (Homo sapiens), Q99487;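 active = inhibition above the mean over all tested compounds plus 3 SD, cut at about 30% in these data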;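 also: inhibitors block probe labeling of enzyme so polarization drops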
eLon inh = inhibitors of E. coli Lon protease, primary screen, biochemical, fluorescence polarization; purified E. coli Lon protease; 0.42% of 360,000 active; P0A9M0; inhibition, % at 7.94 µM; in the data active = inhibition above about 13%, passing the limit was not always enough
pPAFAH inh = pPAFAH enzyme inhibitors, primary screen, biochemical, fluorescence polarization, human | Platelet-activating factor acetylhydrolase (Homo sapiens), Q13093 | recombinant pPAFAH, FP-rhodamine probe fluorescence polarization | inhibition, % at 3.39 µM | 1.5% of 330,000 active | AID 463082, 2010;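 active = inhibition above the mean inhibition across the screen plus 3 SD, cut at about 25% in these data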;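 also: inhibitors block binding of the rhodamine activity-based probe so polarization drops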
Target sequence (Q13093 whole entry, looked up): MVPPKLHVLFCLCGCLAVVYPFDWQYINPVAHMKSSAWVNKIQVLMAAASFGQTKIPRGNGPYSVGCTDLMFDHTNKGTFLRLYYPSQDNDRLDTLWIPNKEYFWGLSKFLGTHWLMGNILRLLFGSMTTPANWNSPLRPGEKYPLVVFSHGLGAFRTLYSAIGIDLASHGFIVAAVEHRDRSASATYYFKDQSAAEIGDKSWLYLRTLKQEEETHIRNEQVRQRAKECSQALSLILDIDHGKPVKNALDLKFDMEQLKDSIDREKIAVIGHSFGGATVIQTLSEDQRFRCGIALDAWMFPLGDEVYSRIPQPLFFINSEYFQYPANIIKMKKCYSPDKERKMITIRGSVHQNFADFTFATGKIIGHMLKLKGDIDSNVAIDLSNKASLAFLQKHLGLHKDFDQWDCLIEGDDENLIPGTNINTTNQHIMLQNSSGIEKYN
PAFAH1B3 inh = PAFAH1B3 enzyme inhibitors, primary screen, biochemical, fluorescence polarization, human; Platelet-activating factor acetylhydrolase IB subunit alpha1 (Homo sapiens), Q15102; recombinant PAFAH1B3, FP-rhodamine probe; inhibition, % at 3.39 µM; 0.28% of 340,000 active;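 active = inhibition above the screen-wide average of all tested compounds plus 3 SD, cut at about 25% in these data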
PAFAH1B2 FP inh = PAFAH1B2 enzyme inhibitors, primary screen, biochemical, fluorescence polarization, human; Platelet-activating factor acetylhydrolase IB subunit alpha2 (Homo sapiens), P68402; recombinant PAFAH1B2, FP-rhodamine activity probe; inhibition, % at 3.39 µM; 1.2% of 340,000 active; AID 492953, 2010;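 active = inhibition above the mean of all tested compounds plus 3 SD, cut at about 24% in these data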
Target sequence (P68402 whole entry, looked up): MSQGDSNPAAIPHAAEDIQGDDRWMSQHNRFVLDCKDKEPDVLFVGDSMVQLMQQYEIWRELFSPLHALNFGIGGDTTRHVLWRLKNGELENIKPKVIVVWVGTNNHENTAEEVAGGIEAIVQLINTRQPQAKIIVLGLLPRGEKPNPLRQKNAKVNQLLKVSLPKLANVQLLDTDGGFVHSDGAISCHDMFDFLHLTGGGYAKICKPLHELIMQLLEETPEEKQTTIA
PAFAH2 confirm = PAFAH2 enzyme inhibitors, confirmation, biochemical, fluorescence polarization, human; shares compounds with PAFAH2 inh; recombinant PAFAH2, FP-rhodamine activity probe; inhibition, % at 3.39 µM; 65% of 2,300 active;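 active = mean inhibition over three repeats above a set limit taken from the earlier primary screen, cut at about 30% in these data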;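 also: inhibitor blocks binding of rhodamine activity probe so polarization falls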
Numbers stand for hits. Hits are enriched below; roughly 3.1% of the tested compounds scored in any of these assays.

What do the screens show for `Cc1cc(C)c(-c2cc(NC(=O)COC(=O)c3ccc(CO)cc3)n(-c3ccccc3)n2)cc1C`?
Rin1 Abl inh: inactive; PAFAH2 inh: 32; eLon inh: inactive; pPAFAH inh: inactive; PAFAH1B3 inh: inactive; PAFAH1B2 FP inh: inactive; PAFAH2 confirm: inactive

What do the screens show for `COc1ccc(S(=O)(=O)N2CCN(C(=O)NCc3ccc(OC)c(OC)c3)CC2)cc1`?
Rin1 Abl inh: inactive; PAFAH2 inh: inactive; eLon inh: inactive; pPAFAH inh: inactive; PAFAH1B3 inh: inactive; PAFAH1B2 FP inh: inactive

What do the screens show for `CCOc1cccc(CN2CCC(Oc3ccc(C(=O)NCc4ccccn4)cc3)CC2)c1`?
Rin1 Abl inh: inactive; PAFAH2 inh: inactive; eLon inh: inactive; pPAFAH inh: inactive; PAFAH1B3 inh: inactive; PAFAH1B2 FP inh: inactive

How did O=C(COC(=O)c1cccs1)Nc1cccc(Cl)c1 do in these assays?
Rin1 Abl inh: inactive; PAFAH2 inh: 91.2; eLon inh: inactive; pPAFAH inh: inactive; PAFAH1B3 inh: inactive; PAFAH1B2 FP inh: inactive; PAFAH2 confirm: 89.1

Results for CCOc1cc(C(=O)OCC(=O)c2c[nH]c3ccccc23)ccc1OCC(=O)N1CCOCC1 ?
Rin1 Abl inh: inactive; PAFAH2 inh: 45; eLon inh: inactive; pPAFAH inh: inactive; PAFAH1B3 inh: inactive; PAFAH1B2 FP inh: inactive; PAFAH2 confirm: 33

What do the screens show for `O=C(CCN1C(=O)[C@@H]2Cc3ccccc3CN2C1=O)N[C@H](Cc1ccccc1)C(=O)O`?
Rin1 Abl inh: inactive; PAFAH2 inh: inactive; eLon inh: inactive; pPAFAH inh: inactive; PAFAH1B3 inh: inactive; PAFAH1B2 FP inh: inactive

Results for O=S(=O)(NC1CCC(NS(=O)(=O)c2c(F)cccc2F)CC1)c1ccc2c(c1)OCCO2 (configuration not stated) ?
Rin1 Abl inh: inactive; PAFAH2 inh: inactive; eLon inh: inactive; pPAFAH inh: inactive; PAFAH1B3 inh: inactive; PAFAH1B2 FP inh: inactive

What do the screens show for `CN1CCN(c2ccc(-c3ccnn3C(=O)Nc3cccc(C(F)(F)F)c3)cc2)CC1`?
Rin1 Abl inh: inactive; PAFAH2 inh: inactive; eLon inh: inactive; pPAFAH inh: inactive; PAFAH1B3 inh: inactive; PAFAH1B2 FP inh: inactive

How did CC(=O)C[C@H](O)CC(=O)[C@H]1OC(=O)CCCCCc2ccccc21 do in these assays?
Rin1 Abl inh: inactive; PAFAH2 inh: inactive; eLon inh: inactive; pPAFAH inh: inactive; PAFAH1B3 inh: inactive; PAFAH1B2 FP inh: inactive

How did O=C(COC(=O)c1ccccc1O)NCCC1=CCCCC1 do in these assays?
Rin1 Abl inh: inactive; PAFAH2 inh: inactive; eLon inh: inactive; pPAFAH inh: inactive; PAFAH1B3 inh: inactive; PAFAH1B2 FP inh: inactive

What do the screens show for `C=CCNc1nc(C(=O)OCC(=O)Nc2cccc(SC)c2)cs1`?
Rin1 Abl inh: inactive; PAFAH2 inh: 62; eLon inh: inactive; PAFAH1B3 inh: inactive; PAFAH1B2 FP inh: inactive; PAFAH2 confirm: 51

What do the screens show for `O=C(OCc1nnc(-c2ccccc2)o1)c1cccc(-n2cnnn2)c1`?
Rin1 Abl inh: inactive; PAFAH2 inh: 47; eLon inh: inactive; pPAFAH inh: inactive; PAFAH1B3 inh: inactive; PAFAH1B2 FP inh: inactive; PAFAH2 confirm: 40

Results for CCNc1ccc(C(=O)OCC(=O)NC(=O)NCC(C)C)cc1[N+](=O)[O-] ?
Rin1 Abl inh: inactive; PAFAH2 inh: 33; eLon inh: inactive; pPAFAH inh: inactive; PAFAH1B3 inh: inactive; PAFAH1B2 FP inh: inactive; PAFAH2 confirm: inactive

What do the screens show for `O=C(c1ccc(-c2cccc(C(F)(F)F)c2)o1)N1CCCC(C(F)(F)F)C1` (configuration not stated)?
Rin1 Abl inh: inactive; PAFAH2 inh: 33.5; eLon inh: inactive; pPAFAH inh: inactive; PAFAH1B3 inh: inactive; PAFAH1B2 FP inh: inactive; PAFAH2 confirm: inactive

Results for O=C(CN1C(=O)NC2(CCCCCC2)C1=O)NCc1ccc(Cl)cc1 ?
Rin1 Abl inh: inactive; PAFAH2 inh: inactive; eLon inh: inactive; pPAFAH inh: inactive; PAFAH1B3 inh: inactive; PAFAH1B2 FP inh: inactive

Results for O=C(NCC(=O)N1CCN(c2ccccc2)CC1)c1cccs1 ?
Rin1 Abl inh: inactive; PAFAH2 inh: inactive; eLon inh: inactive; pPAFAH inh: inactive; PAFAH1B3 inh: inactive; PAFAH1B2 FP inh: inactive

Results for Cc1ccc(C(=O)OCC(=O)NC2CCCC(C)C2C)cc1S(=O)(=O)N1CCCCC1 (configuration not stated) ?
Rin1 Abl inh: inactive; PAFAH2 inh: 39; eLon inh: inactive; pPAFAH inh: inactive; PAFAH1B3 inh: inactive; PAFAH1B2 FP inh: inactive; PAFAH2 confirm: inactive

Results for O=C(COC(=O)c1ccc2ncsc2c1)Nc1ccccc1Cl ?
Rin1 Abl inh: inactive; PAFAH2 inh: 59; eLon inh: inactive; pPAFAH inh: inactive; PAFAH1B3 inh: inactive; PAFAH1B2 FP inh: inactive; PAFAH2 confirm: 44

Results for Cc1cc(NCCCCCCCNc2cc(C)nc3cc([N+](=O)[O-])ccc23)c2ccc([N+](=O)[O-])cc2n1 ?
Rin1 Abl inh: inactive; PAFAH2 inh: inactive; eLon inh: inactive; PAFAH1B3 inh: inactive; PAFAH1B2 FP inh: inactive

Results for Nc1cc(N)cc(C(=O)OCC(=O)Nc2cc(S(=O)(=O)N3CCCCC3)ccc2Cl)c1 ?
Rin1 Abl inh: inactive; PAFAH2 inh: 31.0; eLon inh: inactive; pPAFAH inh: inactive; PAFAH1B3 inh: inactive; PAFAH1B2 FP inh: inactive; PAFAH2 confirm: inactive

Results for O=C(Cc1cccs1)Nc1ccc(S(=O)(=O)Nc2ncccn2)cc1 ?
Rin1 Abl inh: inactive; PAFAH2 inh: inactive; eLon inh: inactive; pPAFAH inh: inactive; PAFAH1B3 inh: inactive; PAFAH1B2 FP inh: inactive

Results for O=C(OCc1nnc(-c2ccccc2)o1)c1ccc(Cl)cc1 ?
Rin1 Abl inh: inactive; PAFAH2 inh: 43; eLon inh: inactive; pPAFAH inh: inactive; PAFAH1B3 inh: inactive; PAFAH1B2 FP inh: inactive; PAFAH2 confirm: 37

What do the screens show for `O=C(CN(C(=O)CCC(=O)Nc1nccs1)c1ccccc1F)NCCc1ccccc1`?
Rin1 Abl inh: inactive; PAFAH2 inh: inactive; eLon inh: inactive; pPAFAH inh: inactive; PAFAH1B3 inh: inactive; PAFAH1B2 FP inh: inactive

How did Cc1ccc(C(=O)OCC(=O)NCCC2=CCCCC2)s1 do in these assays?
Rin1 Abl inh: inactive; PAFAH2 inh: 61.1; eLon inh: inactive; pPAFAH inh: inactive; PAFAH1B3 inh: inactive; PAFAH1B2 FP inh: inactive; PAFAH2 confirm: 60.2

What do the screens show for `O=C(COC(=O)c1ccc(O)cc1)Nc1cc(S(=O)(=O)N2CCOCC2)ccc1Cl`?
Rin1 Abl inh: inactive; PAFAH2 inh: 65; eLon inh: inactive; pPAFAH inh: inactive; PAFAH1B3 inh: inactive; PAFAH1B2 FP inh: inactive; PAFAH2 confirm: 54

What do the screens show for `O=C(NCc1ccccn1)c1ccc(NS(=O)(=O)c2cccc(Cl)c2)cc1`?
Rin1 Abl inh: inactive; PAFAH2 inh: inactive; eLon inh: inactive; PAFAH1B3 inh: inactive; PAFAH1B2 FP inh: inactive

What do the screens show for `CC(=O)OCC(O)C1(O)CCC2C3CCC4=CC(=O)CCC4(C)C3C(O)CC21C` (configuration not stated)?
Rin1 Abl inh: inactive; eLon inh: inactive

Results for COc1ccc(C(Sc2ccccc2)c2ccccc2)cc1OC (configuration not stated) ?
Rin1 Abl inh: inactive; PAFAH2 inh: inactive; eLon inh: inactive; pPAFAH inh: inactive; PAFAH1B3 inh: inactive; PAFAH1B2 FP inh: inactive
